The panel holds about 83,000 compounds, 20% with a hit somewhere; the sample as a whole holds those more often.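 Interpretation: 100, growth as untreated; towards 0, rising growth inhibition; 0, no net growth; 0 to -100, cell death. Compounds scoring below 10 were considered active.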 Values without a mark were called inactive. Calls of active or inactive are those of the source.

Common to all, as to experiment: NCI-60 one-dose screen, 48 h (100 = growth as untreated, 0 = no growth, -100 = all killed)
Holding throughout (settings): 10 µM

The subject of test [1] is BT-549 breast.
Test [2] relates to MDA-MB-435 melanoma.
The subject of test [3] is SW-620 colon.
Test [4] relates to MCF7 breast.
The subject of test [5] is HCT-116 colon.
In test [6] the test system is HCC-2998 colon.
In test [7] the test system is KM12 colon.

With `COc1ccc(Nc2cc(C)nc(NCCCNc3ccnc4cc(Cl)ccc34)n2)cc1`, the growth is -82.9% (active) in test [1]; -92.4% (active) in test [2]; -56.7% (active) in test [3]; -48.8% (active) in test [4]; -96.6% (active) in test [5]; -70% (active) in test [6]. In test [7], the growth was 20%.

On to `O=S(=O)(Nc1ccccn1)c1ccc(N=Nc2ccc(O)c3ncccc23)cc1`, for which the growth in test [1] was 1.2% (active); in test [2], 10.1%; in test [3], 11.7%; in test [4], 5.03% (active); in test [5], 10.6%; in test [6] it was 35.7%. Besides, in test [7], the growth was 14.1%.

On to `Cc1cc(C)c2c(n1)sc1c(Nc3ccc(Cl)cc3)ncnc12`, for which the growth in test [1] was 29.8%; in test [2], 27.3%; in test [3], 34%; in test [4], 16.5%; in test [5], 15.1%; in test [6], 54.4%. In addition, the growth in test [7] is 43.1%.

`COc1ccccc1/C=C/C(=O)c1ccccc1`: the growth in test [1] was 88.4%; in test [2], 70.7%; in test [3], 14.9%; in test [4], 32.2%; in test [5] it was 55.3%; in test [6] it was 101%. In test [7], the growth is 27.9%.

As to `COc1ccc(OC)c(/C=C/c2nc(SC)n(-c3ccc(Cl)cc3)n2)c1`, the growth in test [1] is 80%; in test [2] it was 8.73% (active); in test [3], 77.4%; in test [4], 46.7%; in test [5] it was 59.8%; in test [6], 69.6%. Also, the growth in test [7] is 53.1%.

Take `N#Cc1ncc(-c2ccc(C(F)(F)F)cc2)c(NCc2cc(C(F)(F)F)cc(C(F)(F)F)c2)n1`: the growth in test [1] is 21.8%; in test [2], 12.2%; in test [3] it was 14.5%; in test [4], 8.58% (active); in test [5], 7.85% (active); in test [6], 45%. Besides, the growth in test [7] is 10.2%.

As for `O=C(N/N=C/c1ccccc1O)C(O)(c1ccccc1)c1ccccc1`, the growth was 70.3% in test [1]; 65.2% in test [2]; 51.1% in test [3]; 50.7% in test [4]; 8.42% (active) in test [5]; 76.3% in test [6]. The growth in test [7] was 53.7%.

Consider `CCN(CC)CCSCCCNc1c2ccc(Cl)cc2nc2ccc(OC)cc12`, for which the growth is 5.29% (active) in test [1]; -94.7% (active) in test [2]; -23.7% (active) in test [3]; -33% (active) in test [4]; -55.9% (active) in test [5]; -73.2% (active) in test [6]. In test [7], the growth was -10.9% (active).

As for `COc1ccc(-c2nc3ncccn3c2-c2nnc(-c3ccc(F)cc3)o2)cc1`, the growth in test [1] was 99.7%; in test [2], 107%; in test [3], 105%; in test [4], 92.7%; in test [5], 99.3%; in test [6] it was 104%. Also, in test [7], the growth is 104%.

Turning to `COc1ccc2c(c1)nc(N)c1c3cccnc3cn21`, the growth in test [1] is 44.3%; in test [2] it was -14.3% (active); in test [3] it was 20.5%; in test [4], 20.4%; in test [5], 10.8%; in test [6], 20.2%. Moreover, in test [7], the growth is 17.1%.

Take `CCCCCCc1cc(N=Nc2ccc(S(=O)(=O)Nc3cc(C)nc(C)n3)cc2)c(O)cc1O`: the growth was 89.9% in test [1]; 100% in test [2]; 113% in test [3]; 92.7% in test [4]; 86.3% in test [5]; 101% in test [6]. The growth in test [7] is 104%.

For `CC(=O)[C@H]1CC[C@H]2[C@@H]3CCC4=CC(=O)C=C[C@]4(C)[C@H]3CC[C@]12C`, the growth was 98% in test [1]; 98.7% in test [2]; 108% in test [3]; 97.9% in test [4]; 85.6% in test [5]; 99.2% in test [6]. Further, in test [7], the growth is 107%.

Turning to `Nc1ccc2c(c1)Cc1cc(N)c(Br)cc1-2`, the growth was 94.4% in test [1]; 102% in test [2]; 108% in test [3]; 51.4% in test [4]; 101% in test [5]; 80.8% in test [6]. Further, in test [7], the growth is 99.6%.

`Cc1ccc(CC#N)cc1C`: the growth in test [1] is 124%; in test [2], 88.4%; in test [3], 109%; in test [4], 104%; in test [5], 93%; in test [6], 103%. Also, the growth in test [7] is 94.7%.

On to `CCCCCCN(CCCCCC)CC(O)c1ccc2c3c(cccc13)CC2` (centres undefined), for which the growth in test [1] is 62.8%; in test [2] it was 42.9%; in test [3], 19.2%; in test [4], 54.2%; in test [5], 17.4%; in test [6] it was 20.3%. Also, the growth in test [7] is 58%.

Consider `CC(C)=CCc1ccc(O)c(=O)cc1C(C)C`, for which the growth in test [1] is -2.13% (active); in test [2], 30.7%; in test [3], 34.1%; in test [4] it was 21.5%; in test [5], 17.3%; in test [6] it was 7.5% (active). Also, in test [7], the growth is 26.4%.

Take `Nc1nc(N=Nc2ccc(O)cc2)cc(=O)[nH]1`: the growth in test [1] was 95.5%; in test [2] it was 98.3%; in test [3], 104%; in test [4] it was 101%; in test [5] it was 112%; in test [6], 106%. In addition, the growth in test [7] was 111%.

As to `NC(=O)SCC(=O)Nc1ccc(S(N)(=O)=O)cc1`, the growth in test [1] was 111%; in test [2] it was 106%; in test [3], 99.2%; in test [4], 104%; in test [5], 109%; in test [6] it was 102%. The growth in test [7] was 101%.

`CC[C@H](C)C(=O)O[C@H]1CCC=C2C=C[C@H](C)C(CCC3C[C@@H](O)CC(=O)O3)[C@H]21` (some centres undefined): the growth in test [1] is 78.2%; in test [2], 84.4%; in test [3] it was 71.6%; in test [4] it was 83.6%; in test [5] it was 46.4%; in test [6] it was 89%. The growth in test [7] was 103%.

With `Cc1ccc2oc3nc(C)c(C(=O)NCc4ccccc4)cc3c(=O)c2c1`, the growth was 95.1% in test [1]; 65.5% in test [2]; 77.5% in test [3]; 45.6% in test [4]; 60.6% in test [5]; 35.4% in test [6]. Besides, the growth in test [7] is 28.6%.

`Cc1ccc(NC(=O)NC2CCCCC2)cc1`: the growth was 115% in test [1]; 105% in test [2]; 108% in test [3]; 93.8% in test [4]; 105% in test [5]; 111% in test [6]. Also, the growth in test [7] was 101%.

Consider `CN(C)c1ccc(/C=C/C=N/NC(=O)c2cc(O)c(O)c(O)c2)cc1`, for which the growth in test [1] was 89.7%; in test [2], 96.7%; in test [3], 43.4%; in test [4] it was 87.8%; in test [5], 52.7%; in test [6] it was 109%. In addition, the growth in test [7] is 104%.

Source of the values: PubChem BioAssay (NCI).
